Values joined by “and” are separate entries in the source; they are usually repeats but may differ in a detail not shown here. Equal entries are not always repeated. Hit rate of the full screen: of about 5,500 compounds, about 2,000 (36%) were called active. Inconclusive results (about 18%) are left out. Rule as the data show it: active = normalized growth mostly below about 0.91 (no sharp cut-off); inconclusive = no clear call, values can overlap the other calls; inactive = mostly above about 0.92. The list shows a part of the results.
Assay: chemical genetic growth profiling, strain panel (AID 1159580);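 also: tested at 20 µM; growth read once vehicle control cultures reached saturation at 30 °C; 1 = growth at the plate median or of vehicle wells; lower values mean less growth of the strain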
Details: S. cerevisiae deletion strains, growth OD

Measured: normalized growth

Cc1cc(C(C)(C)CC(C)(C)C)ccc1OCCOCC[N+](C)(C)Cc1ccccc1
active: locus YAL013W, strain DEP1, hits give low values 0.056 | locus YAL021C, strain ccr4, hits give low values 0.0621 | locus YAL026C, strain drs2, hits give low values 0.0577 | locus YAL030W, strain snc1, hits give low values 0.0548 | locus YBL061C, strain skt5, hits give low values 0.0577 | locus YBR009C, strain hhf1, hits give low values 0.0593 | locus YBR021W, strain FUR4, hits give low values 0.0884 | locus YBR023C, strain chs3, hits give low values 0.0588 | locus YBR171W, strain sec66, hits give low values 0.0729 | locus YBR229C, strain ROT2, hits give low values 0.0513 | locus YBR231C, strain swc5, hits give low values 0.0584 | locus YBR279W, strain paf1, hits give low values 0.0568 | locus YCL011C, strain gbp2, hits give low values 0.0539 | locus YCL016C, strain dcc1, hits give low values 0.0604 | locus YCL029C, strain bik1, hits give low values 0.0578 | locus YCL061C, strain MRC1, hits give low values 0.0639 | locus YCL069W, strain vba3, hits give low values 0.0588 | locus YCR088W, strain abp1, hits give low values 0.0592 | locus YDL005C, strain med2, hits give low values 0.0722 | locus YDL035C, strain GPR1, hits give low values 0.0517 | locus YDL040C, strain nat1, hits give low values 0.0573 | locus YDL074C, strain BRE1, hits give low values 0.0803 | locus YDL101C, strain DUN1, hits give low values 0.0608 | locus YDL134C, strain PPH21, hits give low values 0.0535 | locus YDL185W, strain tfp1, hits give low values 0.0735 | locus YDL192W, strain arf1, hits give low values 0.0575 | locus YDR001C, strain nth1, hits give low values 0.0561 | locus YDR069C, strain doa4, hits give low values 0.0594 | locus YDR101C, strain arx1, hits give low values 0.0572 | locus YDR137W, strain rgp1, hits give low values 0.0892 | locus YDR159W, strain sac3, hits give low values 0.0785 | locus YDR162C, strain NBP2, hits give low values 0.0508 | locus YDR195W, strain ref2 0.112 | locus YDR297W, strain sur2, hits give low values 0.0548 | locus YDR318W, strain mcm21, hits give low values 0.0609 | locus YDR334W, strain swr1, hits give low values 0.0602 | locus YDR335W, strain msn5, hits give low values 0.0584 | locus YDR388W, hits give low values 0.0542 | locus YDR392W, strain spt3, hits give low values 0.0691 | locus YDR502C, strain sam2, hits give low values 0.0626 | locus YEL003W, strain gim4, hits give low values 0.0521 | locus YEL037C, strain rad23, hits give low values 0.0554 | locus YEL061C, strain CIN8 (second series), hits give low values 0.0588 | locus YEL061C, strain CIN8, hits give low values 0.0504 | locus YER015W, strain faa2, hits give low values 0.0619 | locus YER016W, strain bim1, hits give low values 0.0588 | locus YER110C, hits give low values 0.0699 | locus YER111C, strain swi4, hits give low values 0.0695 | locus YER155C, strain BEM2 (second series), hits give low values 0.0851 | locus YER155C, strain BEM2, hits give low values 0.0684 | locus YER167W, strain BCK2, hits give low values 0.0531 | locus YFR010W, strain ubp6, hits give low values 0.0641 | locus YGL078C, strain dbp3, hits give low values 0.0843 | locus YGL086W, strain mad1, hits give low values 0.0561 | locus YGL167C, strain pmr1, hits give low values 0.0723 | locus YGL173C, strain kem1, hits give low values 0.0635 | locus YGL227W, strain vid30, hits give low values 0.0611 | locus YGL240W, strain doc1, hits give low values 0.0709 | locus YGL248W, strain PDE1, hits give low values 0.05 | locus YGL253W, strain hxk2, hits give low values 0.0523 | locus YGR135W, strain pre9, hits give low values 0.0617 | locus YGR252W, strain gcn5, hits give low values 0.165 | locus YHR013C, strain ard1, hits give low values 0.0989 | locus YHR027C, strain rpn1, hits give low values 0.0592 | locus YHR030C, strain SLT2, hits give low values 0.0522 and 0.101 | locus YHR079C, strain IRE1 (second series), hits give low values 0.0549 | locus YHR079C, strain IRE1, hits give low values 0.104 | locus YHR094C, strain hxt1, hits give low values 0.0561 | locus YHR129C, strain ARP1, hits give low values 0.0578 | locus YHR142W, strain chs7, hits give low values 0.072 | locus YHR200W, strain rpn10, hits give low values 0.0568 | locus YIL066C, strain RNR3, hits give low values 0.054 | locus YIL073C, strain SPO22, hits give low values 0.12 | locus YIL125W, strain kgd1, hits give low values 0.0749 | locus YIR030C, strain dcg1, hits give low values 0.0563 | locus YJL092W, strain hpr5, hits give low values 0.0568 | locus YJL095W, strain BCK1 (second series), hits give low values 0.0554 | locus YJL095W, strain BCK1, hits give low values 0.0585 and 0.103 | locus YJL115W, strain asf1, hits give low values 0.0691 | locus YJL129C, strain trk1, hits give low values 0.0794 | locus YJL134W, strain LCB3, hits give low values 0.0506 | locus YJL154C, strain vps35, hits give low values 0.0594 | locus YJL164C, strain tpk1, hits give low values 0.057 | locus YJL166W, strain qcr8, hits give low values 0.0596 | locus YJL168C, strain set2, hits give low values 0.0557 | locus YJL187C, strain SWE1 (second series), hits give low values 0.0514 | locus YJL187C, strain SWE1, hits give low values 0.0563 | locus YJR043C, strain POL32, hits give low values 0.0648 | locus YJR066W, strain TOR1, hits give low values 0.00362 | locus YKL009W, strain mrt4, hits give low values 0.213 | locus YKL068W, hits give low values 0.172 | locus YKL085W, strain MDH1 (second series), hits give low values 0.0866 | locus YKL085W, strain MDH1, hits give low values 0.0866 | locus YKL160W, strain elf1, hits give low values 0.0603 | locus YKR001C, strain vps1, hits give low values 0.0608 | locus YKR026C, strain gcn3, hits give low values 0.0637 | locus YKR091W, strain srl3, hits give low values 0.0576 | locus YLL001W, strain dnm1, hits give low values 0.0592 | locus YLL026W, hits give low values 0.056 | locus YLL041C, strain sdh2, hits give low values 0.0575 | locus YLR027C, strain aat2, hits give low values 0.0549 | locus YLR039C, strain RIC1, hits give low values 0.0893 | locus YLR058C, strain SHM2, hits give low values 0.052 | locus YLR102C, strain apc9, hits give low values 0.0571 | locus YLR113W, strain HOG1, hits give low values 0.119 | locus YLR221C, strain rsa3, hits give low values 0.0575 | locus YLR258W, strain gsy2, hits give low values 0.0566 | locus YLR262C, strain YPT6 (second series), hits give low values 0.0719 | locus YLR262C, strain YPT6, hits give low values 0.0979 | locus YLR268W, strain sec22, hits give low values 0.0813 | locus YLR320W, strain mms22, hits give low values 0.0724 | locus YLR330W, strain CHS5, hits give low values 0.0528 | locus YLR342W, strain FKS1 (second series), hits give low values 0.0706 | locus YLR342W, strain FKS1, hits give low values 0.0618 | locus YLR357W, strain rsc2, hits give low values 0.114 | locus YLR370C, strain arc18, hits give low values 0.0577 | locus YLR371W, strain rom2, hits give low values 0.0597 | locus YLR384C, strain iki3, hits give low values 0.0598 | locus YLR418C, strain cdc73, hits give low values 0.0929 | locus YML016C, strain PPZ1, hits give low values 0.0514 | locus YML032C, strain rad52, hits give low values 0.0687 | locus YML120C, strain ndi1, hits give low values 0.0557 | locus YML124C, strain tub3, hits give low values 0.0571 | locus YMR058W, strain fet3, hits give low values 0.0582 | locus YMR078C, strain ctf18, hits give low values 0.0671 | locus YMR125W, strain sto1, hits give low values 0.073 | locus YMR129W, hits give low values 0.0561 | locus YMR205C, strain PFK2, hits give low values 0.0818 | locus YMR223W, strain ubp8, hits give low values 0.0638 | locus YMR231W, strain pep5, hits give low values 0.0634 | locus YMR307W, strain GAS1, hits give low values 0.113 | locus YNL067W, strain RPL9B, hits give low values 0.051 | locus YNL071W, strain lat1, hits give low values 0.0592 | locus YNL153C, strain GIM3, hits give low values 0.0542 | locus YNL183C, strain NPR1, hits give low values 0.00188 | locus YNL209W, strain ssb2, hits give low values 0.0576 | locus YNL233W, strain BNI4, hits give low values 0.0574 | locus YNL248C, strain rpa49, hits give low values 0.0804 | locus YNL250W, strain rad50, hits give low values 0.109 | locus YNL271C, strain bni1, hits give low values 0.0656 | locus YNL298W, strain CLA4, hits give low values 0.0604 | locus YNL307C, strain MCK1, hits give low values 0.0681 | locus YNL322C, strain KRE1 (second series), hits give low values 0.0636 | locus YNR049C, strain mso1, hits give low values 0.0552 | locus YNR052C, strain pop2, hits give low values 0.0587 | locus YOL006C, strain TOP1, hits give low values 0.115 | locus YOL147C, strain pex11, hits give low values 0.0557 | locus YOR001W, strain rrp6, hits give low values 0.0651 | locus YOR061W, strain CKA2, hits give low values 0.0485 | locus YOR069W, strain VPS5, hits give low values 0.0867 | locus YOR070C, strain gyp1, hits give low values 0.0566 | locus YOR080W, strain dia2, hits give low values 0.0634 | locus YOR083W, strain WHI5, hits give low values 0.0581 | locus YOR106W, strain vam3, hits give low values 0.0627 | locus YOR136W, strain idh2, hits give low values 0.0687 | locus YOR144C, strain elg1, hits give low values 0.0552 | locus YOR184W, strain ser1, hits give low values 0.0763 | locus YOR231W, strain MKK1, hits give low values 0.103 | locus YOR265W, strain rbl2, hits give low values 0.055 | locus YOR270C, strain vph1, hits give low values 0.0945 | locus YOR290C, strain snf2, hits give low values 0.0584 | locus YOR316C, strain cot1, hits give low values 0.056 | locus YPL051W, strain arl3, hits give low values 0.0608 | locus YPL055C, strain LGE1, hits give low values 0.0718 | locus YPL078C, strain atp4, hits give low values 0.0619 | locus YPL106C, strain sse1, hits give low values 0.0907 | locus YPL240C, strain hsp82, hits give low values 0.057 | locus YPL256C, strain CLN2, hits give low values 0.105 | locus YPR119W, strain clb2, hits give low values 0.0584 | locus YPR141C, strain kar3, hits give low values 0.0826 | locus YPR163C, strain tif3, hits give low values 0.0658 | locus YPR167C, strain met16, hits give low values 0.059 | strain wtn01, hits give low values 0.0645

— PubChem BioAssay AID1159580 (chemical genetic matrix, 2015)
